Assay [1] concerns the target Cell division control protein 42 homolog (Homo sapiens) (UniProt P60953). As to the kind of experiment: activated mutant Cdc42 GTP-binding inhibitors, dose response, biochemical, multiplex bead flow cytometry, Bodipy-FL-GTP (AID 1333;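 active means fitted half-maximal concentration within the tested dose range, moderate curve steepness, a statistically real signal drop, and little compound fluorescence or tag-binding interference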). For orientation: A flow cytometer gives signals particle by particle.
The target is the same in assay [2]. The experiment in a line: wildtype Cdc42 GTP-binding inhibitors, dose response, biochemical, multiplex bead flow cytometry, Bodipy-FL-GTP (AID 1334;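 active means fitted half-maximal concentration within the tested range, moderate curve steepness, significant signal drop, and little compound fluorescence or bead-linkage interference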). Particulars: bead-based flow cytometry, Bodipy-FL-GTP binding to GST-Cdc42; at 100 µM (top of the series) unless noted.
The target of assay [3] is GTPase HRas (Homo sapiens) (UniProt P01112). As to the kind of experiment: inhibitors of GTP binding to wildtype Ras, dose response, biochemical, multiplex bead flow cytometry (AID 1335). The settings on record: bead-based flow cytometry, Bodipy-GTP binding to GST-Ras; at 100 µM (top of the series) unless noted.
In assay [4] the test system is Ras-related protein Rab-7a (dog), GTP binding. As to the kind of experiment: Rab7 GTP binding inhibitors, potency, dose response, biochemical, wildtype, multiplex bead flow cytometry (AID 1336; call rule not given here).
Assay [5] addresses Ras-related C3 botulinum toxin substrate 1 (Homo sapiens) (UniProt P63000). The experiment in a line: wildtype Rac1 GTP binding inhibitors, dose response, biochemical, multiplex bead flow cytometry (AID 1340;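 active means dose curve with midpoint inside tested range, moderate steepness, plateau gap beyond fit error, low compound glow and bead-link interference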). Particulars: GST-Rac1 beads, Bodipy-FL-GTP binding; at 100 µM (top of the series) unless noted.
Assay [6] addresses GTPase HRas (Homo sapiens) (UniProt P01112). The experiment in a line: activated Ras mutant GTP binding inhibitors, dose response, biochemical, multiplex bead flow cytometry (AID 1341;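 active means dose-response curve with midpoint inside the tested range, moderate steepness, significant amplitude and little compound fluorescence or bead-attachment interference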;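 further: GST-tagged constitutively activated Ras mutant immobilized on beads and multiplexed with other GTPases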).
The nature of assay [7]: RPL19A-GFP modulators, yeast TOR pathway, confirmation, cell-based, S. cerevisiae, flow cytometry, cherry picks, mother/daughter gates (AID 2270;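 active means GFP response below 50% of the DMSO control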). Particulars: S. cerevisiae RPL19A-GFP strain, 3 h, at 10 µM, stronger effect = lower value, 100 = same GFP as DMSO wells.
Assay [8] is described as follows: LAP4-GFP expression modulators in yeast, confirmation, cell-based, cherry picks, flow cytometry, mother/daughter gates (AID 2271;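 active means GFP response above 150% of the DMSO control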;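 further: ratio of sample to DMSO plate mean so 100% equals DMSO level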). Particulars: S. cerevisiae LAP4-GFP strain, 3 h, at 10 µM, stronger effect = higher value, 100 means same as DMSO control.
Assay [9] can be described thus: modulators of MEP2-GFP levels in yeast, confirmation, S. cerevisiae, flow cytometry GFP, cherry picks (AID 2272;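 active means GFP response above 150% of the DMSO control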;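 further: ratio of well signal to plate DMSO mean so 100% equals DMSO level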). The settings on record: S. cerevisiae MEP2-GFP strain, 3 h, at 10 µM, stronger effect = higher value.
The nature of assay [10]: AGP1-GFP expression modulators, hit retest, confirmation, cell-based, flow cytometry, S. cerevisiae, cherry picks (AID 2273;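 active means GFP response above 150% of the DMSO level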;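 further: median GFP channel fluorescence over the whole cell population gate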). The settings on record: S. cerevisiae AGP1-GFP strain, 3 h, at 10 µM.
A short description of assay [11]: modulators of CIT2-GFP expression in yeast, confirmation, S. cerevisiae, GFP fusion, cherry picks, mother/daughter gates (AID 2274;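 active means GFP response above 150% of the DMSO level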). The settings on record: S. cerevisiae CIT2-GFP strain, flow cytometry, 3 h, at 10 µM, stronger effect = higher value.
Assay [12] deals with Regulator of G-protein signaling 16 (Homo sapiens) (UniProt O15492). The experiment in a line: modulators of RGS–Galpha-o binding, primary screen, biochemical, multiplexed beads, flow cytometry, RGS4/7/8/16/19 (AID 1504).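 Further: fluorescently labeled Galpha-o bound to GDP with aluminium fluoride binding biotinylated RGS beads.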 The settings on record: multiplexed bead flow cytometry, measured here: RGS16 interaction, at 10 µM.
The target of assay [13] is Regulator of G-protein signaling 19 (Homo sapiens) (UniProt P49795). The assay is described as above. The settings on record: multiplexed bead flow cytometry, measured here: RGS19 interaction, at 10 µM.
The target of assay [14] is Regulator of G-protein signaling 7 (Homo sapiens) (UniProt P49802). The assay is described as above. The settings on record: multiplexed bead flow cytometry, measured here: RGS7 interaction, at 10 µM.
Assay [15] deals with Regulator of G-protein signaling 8 (Homo sapiens) (UniProt P57771). Described as above. Particulars: multiplexed bead flow cytometry, measured here: RGS8 interaction, at 10 µM.
Assay [16] can be described thus: disruption of biotin probe capture by avidin, counter-screen for RGS protein interaction modulators, biochemical, flow cytometry, bead-based (AID 1783;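 active means inhibition above 50%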;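 further: median green fluorescence of gated singlet beads compared with DMSO control wells; 0% = DMSO wells and 100% = complete loss of bead fluorescence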). Particulars: streptavidin beads, fluorescein-biotin binding; at 10 µM, stronger effect = higher value.
Assay [17] concerns the target Guanine nucleotide-binding protein G(o) subunit alpha (Homo sapiens) (UniProt P09471). The experiment in a line: RGS8-Galphao binding modulators, confirmation, biochemical, multiplexed bead flow cytometry, single concentration (AID 1836; in the data active means binding response below about 72% or above about 130%; inactive means in between;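 further: Galphao activated as GDP AlF4 complex before binding bead RGS8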). The settings on record: bead-based flow cytometry RGS8-Galphao binding, fluorescence; at 10 µM; actives lie on both sides.
For assay [18] the target is unchanged. The experiment in a line: RGS7-Galphao binding modulators, confirmation, biochemical, multiplexed bead flow cytometry, single concentration (AID 1837; in the data active means response below about 75% or above about 130%; inactive means in between;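 further: fluorescent Galphao activated with GDP and aluminum fluoride binding bead-coupled RGS7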). Particulars: bead-based flow cytometry RGS7-Galphao binding; at 10 µM; actives lie on both sides.
In assay [19] the target is Regulator of G-protein signaling 16 (Homo sapiens) + Guanine nucleotide-binding protein G(o) subunit alpha (Homo sapiens) (UniProt O15492+P09471). As to the kind of experiment: modulators of RGS16-Galphao protein binding, confirmation, biochemical, single concentration, multiplexed bead flow cytometry (AID 1838; in the data active means response below about 74% or above about 130%; inactive means in between;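 further: Galphao activated as the GDP aluminium fluoride complex binding bead-coupled RGS16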). The settings on record: bead-based flow cytometry, at 10 µM, actives lie on both sides.

Assay [20] has as its target Guanine nucleotide-binding protein G(o) subunit alpha (Homo sapiens) (UniProt P09471). As to the kind of experiment: modulators of RGS4-Galphao protein binding, confirmation, biochemical, single concentration, multiplexed bead flow cytometry (AID 1840; in the data active means binding response below about 74% or above about 130%; inactive means in between). The settings on record: at 10 µM, actives lie on both sides.
Assay [21] deals with Guanine nucleotide-binding protein G(o) subunit alpha (Homo sapiens) + Regulator of G-protein signaling 19 (Homo sapiens) (UniProt P09471+P49795). As to the kind of experiment: regulators of RGS19-Galphao binding, confirmation, biochemical, single point, multiplexed bead flow cytometry (AID 1841; in the data active means response below about 50% or above about 160%; inactive means in between;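 further: 100% = no compound control and 0% = blank background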). The settings on record: bead-based flow cytometry RGS19-Galphao binding; at 10 µM; actives lie on both sides.

Setting [22] is: measured here: daughter cell gate.
Where [23] appears, read: measured here: mother cell gate.

For part of these data: Entries with a potency or affinity are not part of this list. Some of the results follow. Activity calls are given as the source filed them.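 How the source made its calls, unless noted: active means fitted half-maximal concentration within 10 nM to 100 µM, steepness 0.5 to 2, significant signal drop, low assay interference; inactive means the rest.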

Chain of Cell division control protein 42 homolog (Homo sapiens) (P60953 whole entry, looked up): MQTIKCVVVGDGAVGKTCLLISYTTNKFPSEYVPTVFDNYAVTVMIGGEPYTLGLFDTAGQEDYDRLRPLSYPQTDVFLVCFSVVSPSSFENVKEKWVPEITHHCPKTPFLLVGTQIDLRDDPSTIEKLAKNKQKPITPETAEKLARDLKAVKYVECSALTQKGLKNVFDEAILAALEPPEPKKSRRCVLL
Chain of GTPase HRas (Homo sapiens) (P01112 whole entry, looked up): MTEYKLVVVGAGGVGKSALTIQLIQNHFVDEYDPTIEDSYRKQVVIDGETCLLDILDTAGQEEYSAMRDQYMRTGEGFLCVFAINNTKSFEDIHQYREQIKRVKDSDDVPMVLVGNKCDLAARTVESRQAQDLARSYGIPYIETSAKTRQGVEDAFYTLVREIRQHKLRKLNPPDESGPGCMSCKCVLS
Chain of Guanine nucleotide-binding protein G(o) subunit alpha (Homo sapiens) (P09471 whole entry, looked up): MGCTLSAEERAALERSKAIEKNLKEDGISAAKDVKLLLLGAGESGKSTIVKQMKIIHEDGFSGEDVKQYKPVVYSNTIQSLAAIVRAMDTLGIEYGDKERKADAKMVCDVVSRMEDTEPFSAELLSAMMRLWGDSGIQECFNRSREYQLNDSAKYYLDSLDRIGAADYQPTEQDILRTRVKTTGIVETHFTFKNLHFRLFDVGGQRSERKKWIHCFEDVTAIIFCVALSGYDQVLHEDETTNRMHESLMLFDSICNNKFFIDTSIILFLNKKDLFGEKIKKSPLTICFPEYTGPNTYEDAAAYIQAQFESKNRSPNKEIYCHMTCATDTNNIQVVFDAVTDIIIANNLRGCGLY
Chain of Guanine nucleotide-binding protein G(o) subunit alpha (Homo sapiens) + Regulator of G-protein signaling 19 (Homo sapiens) (P09471 whole entry, looked up): as above
Chain of Guanine nucleotide-binding protein G(o) subunit alpha (Homo sapiens) + Regulator of G-protein signaling 19 (Homo sapiens) (P49795 whole entry, looked up): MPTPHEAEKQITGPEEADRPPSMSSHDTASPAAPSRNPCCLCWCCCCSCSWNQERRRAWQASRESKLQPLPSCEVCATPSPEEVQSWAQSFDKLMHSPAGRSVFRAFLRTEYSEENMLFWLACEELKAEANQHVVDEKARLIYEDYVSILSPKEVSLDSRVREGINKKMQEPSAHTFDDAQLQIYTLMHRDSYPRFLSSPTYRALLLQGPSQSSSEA
Chain of Regulator of G-protein signaling 16 (Homo sapiens) + Guanine nucleotide-binding protein G(o) subunit alpha (Homo sapiens) (O15492 whole entry, looked up): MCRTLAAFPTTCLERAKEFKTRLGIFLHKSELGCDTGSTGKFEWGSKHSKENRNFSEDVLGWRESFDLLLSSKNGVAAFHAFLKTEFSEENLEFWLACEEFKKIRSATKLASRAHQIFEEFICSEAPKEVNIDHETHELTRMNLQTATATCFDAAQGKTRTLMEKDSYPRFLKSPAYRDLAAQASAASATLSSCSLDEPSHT
Chain of Regulator of G-protein signaling 16 (Homo sapiens) + Guanine nucleotide-binding protein G(o) subunit alpha (Homo sapiens) (P09471 whole entry, looked up): as the sequence (P09471 whole entry, looked up) above

With `CCCCOC(=O)c1cccnc1SCCc1ccccc1`, the result in [1], in [4] and in assay [6] was inactive. For the same molecule, the fluorescence, percent of control (lower = inhibition) in assay [2] amounted to 48.2%. Moreover, in assay [3], the GTP binding, percent of control was found to be 125%. Moreover, in assay [5], the GTP binding signal, raw median fluorescence (lower = inhibition) (MCF (arbitrary fluorescence units)) came out at 69.8.

As to `COc1cc2[nH]c(=S)nc(NCc3ccccn3)c2cc1OC`, the molecule was called inactive in [1], in [4] and in assay [6]. The fluorescence, percent of control (lower = inhibition) in assay [2] amounted to 31.9%. Moreover, the GTP binding, percent of control in [3] turned out to be 71.7%. For the same molecule, the GTP binding signal, raw median fluorescence (lower = inhibition) (MCF (arbitrary fluorescence units)) in assay [5] was 176.

`COc1cc(C)c2c(c1C=O)Oc1c(c(C)c(O)c3c1C(O)OC3=O)OC2=O` (centres undefined): the molecule was classed as inactive in assay [1], in assay [4] and in [6]. For the same molecule, the fluorescence, percent of control (lower = inhibition) in assay [2] amounted to 54.3%. Further, the GTP binding, percent of control in assay [3] was 102%. In assay [5], this molecule yielded a GTP binding signal, raw median fluorescence (lower = inhibition) (MCF (arbitrary fluorescence units)) of 135.

On to `Cc1ccc(CSc2nnc(-c3ccccc3N)c(=O)[nH]2)cc1`, for which the call in assay [1], in [4] and in assay [6] was inactive. Moreover, the fluorescence, percent of control (lower = inhibition) in [2] was 34.1%. The molecule also had a GTP binding, percent of control in [3] of 80.1%. In assay [5], this molecule came in with a GTP binding signal, raw median fluorescence (lower = inhibition) (MCF (arbitrary fluorescence units)) of 259.

`Cc1nc2sccn2c1-c1nc(-c2cc3ccccc3o2)cs1`: the molecule was classed as inactive in [1], in [4] and in assay [6]. Also, the fluorescence, percent of control (lower = inhibition) in [2] is 50.9%. This molecule registered a GTP binding, percent of control in [3] of 57.4%. In assay [5], this molecule came in with a GTP binding signal, raw median fluorescence (lower = inhibition) (MCF (arbitrary fluorescence units)) of 155.

With `N=C1/C(=C\c2ccc(SCc3ccco3)o2)C(=O)N=C2SC=NN12`, the call in assay [1], in assay [4] and in [6] was inactive. In addition, in assay [2], the fluorescence, percent of control (lower = inhibition) was 64.2%. The GTP binding, percent of control in [3] turned out to be 108%. In addition, in assay [5], the GTP binding signal, raw median fluorescence (lower = inhibition) (MCF (arbitrary fluorescence units)) is 112.

Turning to `CS(=O)(=O)Nc1ccc(Br)cc1C(=O)c1ccccc1`, the call in assay [1], in assay [4] and in assay [6] was inactive. Further, the fluorescence, percent of control (lower = inhibition) in [2] turned out to be 46.4%. This molecule returned a GTP binding, percent of control in assay [3] of 59%. The molecule also displayed a GTP binding signal, raw median fluorescence (lower = inhibition) (MCF (arbitrary fluorescence units)) in assay [5] of 205.

Take `CCOc1cc(/C=N/NC(=O)C(C)Sc2ccccc2)ccc1O` (centres undefined): the call in [1], in assay [4] and in assay [6] was inactive. Also, the fluorescence, percent of control (lower = inhibition) in assay [2] came out at 31.8%. Also, the GTP binding, percent of control in [3] was found to be 73.5%. The molecule also displayed a GTP binding signal, raw median fluorescence (lower = inhibition) (MCF (arbitrary fluorescence units)) in assay [5] of 165.

With `CCOC(=O)Cn1c(=O)c2c(nc(N3CCCCC3)n2C)n(C)c1=O`, the result in [1], in assay [4] and in assay [6] was inactive. In addition, in assay [2], the fluorescence, percent of control (lower = inhibition) was 52.2%. Also, the GTP binding, percent of control in assay [3] turned out to be 63.3%. In assay [5], this molecule displayed a GTP binding signal, raw median fluorescence (lower = inhibition) (MCF (arbitrary fluorescence units)) of 168.

In the case of `CO/N=C/NC(=O)NOCc1ncc(C(F)(F)F)cc1Cl`, the call in [1], in [4] and in assay [6] was inactive. The fluorescence, percent of control (lower = inhibition) in assay [2] came out at 38.1%. Moreover, the GTP binding, percent of control in [3] was 86.2%. This molecule had a GTP binding signal, raw median fluorescence (lower = inhibition) (MCF (arbitrary fluorescence units)) in assay [5] of 295.

Regarding `COc1ccc(N=C2S/C(=C\c3ccc(N4CCOCC4)o3)C(=O)N2CCc2c[nH]c3ccccc23)cc1`, the molecule was classed as inactive in assay [1], in [4] and in assay [6]. In addition, in assay [2], the fluorescence, percent of control (lower = inhibition) turned out to be 133%. The same molecule came in with a GTP binding, percent of control in assay [3] of 212%. Further, in [5], the GTP binding signal, raw median fluorescence (lower = inhibition) (MCF (arbitrary fluorescence units)) worked out at 210.

Take `CCOc1nnc(C)c2c(C)n(-c3cccc(OC)c3)nc12`: the molecule was called inactive in assay [1], in [4] and in assay [6]. Also, the fluorescence, percent of control (lower = inhibition) in assay [2] was 55.9%. For the same molecule, the GTP binding, percent of control in assay [3] is 67.2%. Also, the GTP binding signal, raw median fluorescence (lower = inhibition) (MCF (arbitrary fluorescence units)) in [5] is 194. Besides, the GFP response vs DMSO in assay [7] is 104% (inactive); in [7] (setting [22]) it was 102%; in [7] (setting [23]) it was 106%; in assay [9], 102% (inactive). In addition, the values for the GFP response relative to DMSO in [8], in assay [8] (measured here: daughter cell gate response) and in assay [8] (measured here: mother cell gate response) were 98.7% (inactive), 98.7% and 100%, respectively. The GFP response, % of DMSO in assay [10] was 99.8% (inactive); in [11] it was 108% (inactive); in assay [11] (setting [22]), 105%; in [11] (setting [23]) it was 109%.

As a reminder, the inhibition is the relative decrease from the control value, in per cent. Turning to `O=C(OCC1O[C@@H](OC(=O)c2cc(O)c(O)c(O)c2)[C@@H](OC(=O)c2cc(O)c(O)c(O)c2)[C@@H](OC(=O)c2cc(O)c(O)c(O)c2)[C@@H]1OC(=O)c1cc(O)c(O)c(O)c1)c1cc(O)c(O)c(O)c1` (some centres undefined), the call in [1], in [4] and in assay [6] was inactive. The fluorescence, percent of control (lower = inhibition) in [2] came out at 21.1%. In addition, the GTP binding, percent of control in assay [3] amounted to 58.6%. In addition, the GTP binding signal, raw median fluorescence (lower = inhibition) (MCF (arbitrary fluorescence units)) in assay [5] turned out to be 145. The molecule further had an RGS16–Galpha-o binding response in assay [12] of 51.1%. Also, the RGS19–Galpha-o binding response in assay [13] is -410%. Besides, the RGS7–Galpha-o binding response in assay [14] amounted to 20.5%. Further, the RGS8–Galpha-o binding response in assay [15] came to 46.9%. The inhibition in assay [16] is -1.9% (inactive). The binding response (% of control) in assay [17] is 35.2% (active); in [20] it was -1.02% (active). For the same molecule, the response (percent of control binding) was -10.3% (active) in assay [18] and 46.8% [inhibitor] (active) in [21]. Also, the response (% of control binding) in assay [19] was 29.8% (active).

Source of the values: PubChem BioAssay.
